From PubChem BioAssay AID463173 (ICCB-Longwood Screening Facility, Harvard Medical School, 2010)
About 4,300 (8.3%) of roughly 52,000 compounds were called active. Only a selection was taken, and actives are over-represented in it overall. Values without a mark were called inactive. Rule as the data show it: active = survival mostly below about 52% (no sharp cut-off); inactive = mostly above about 56%.

Test system: DeltatarO mutant
Assay: S. aureus survival, RN4220 and DeltatarO strains – OD600, teichoic acid synthesis inhibitors, primary screen (AID 463173)
Conditions: S. aureus RN4220 wild type/DeltatarO growth, OD600, 18 h, active compounds read low, screened at 18.75 µg/mL (by protocol)

SMILES	survival
COc1ccc(CCNc2nc(SCc3cccc(Cl)c3)nc3ccccc23)cc1OC	94%
CCC(C)Sc1oc(-c2ccco2)nc1S(=O)(=O)c1ccc(C)cc1 (stereo unspecified)	18% (active)
Cc1ccc(Cl)cc1N1CCN(C(c2ccc(F)cc2)c2nnc(-c3ccccc3)o2)CC1 (stereo unspecified)	55%
COc1ccccc1NC(=O)c1sc2nc(-c3cc4cc(Cl)ccc4oc3=O)[nH]c(=O)c2c1C	45% (active)
Cc1ccccc1OCC(=O)Nc1nnc(S(=O)(=O)N2CCCCCC2)s1	73%
CCOC(=O)c1cc2c(=O)n3ccccc3nc2n(CC2CCCO2)c1=NC(=O)c1ccc(C(C)(C)C)cc1 (stereo unspecified)	59%
CCc1ccc(C(=O)c2cn(Cc3ccccc3)c3cc(OC)c(OC)cc3c2=O)cc1	58%
COc1ccc(CNC(=O)c2cc(-c3ccc(Br)s3)nc3ccccc23)cc1	77%
COC(=O)NCc1c(C)nn(-c2ccccc2)c1-n1cccc1	96%
Cc1cccc(-n2ncc3c(N4CCCC(C)C4)ncnc32)c1 (stereo unspecified)	84%
CCOC(=O)c1c(NC(=O)c2cc3ccccc3c(=O)o2)sc2c1CCCC2	45% (active)
COc1ccc(CCNC(=O)C(=O)NCC(c2cccs2)S(=O)(=O)c2cccs2)cc1 (stereo unspecified)	78%
Cc1cc(C)c(OCCOCCn2c(-c3ccc(Cl)cc3)nc3ccccc3c2=O)c(C)c1	43% (active)
COc1ccc(CCN=C(N)Nc2nc(C)cc(C)n2)cc1	39% (active)
O=C(NCc1ccco1)C1CCC(N2C(=O)c3ccccc3C2=O)CC1 (stereo unspecified)	63%
COc1ccc(C(C(=O)NCc2ccccc2)N(C(=O)Cn2nnc3ccccc32)c2ccc(F)cc2)cc1 (stereo unspecified)	49%
COC(=O)c1ccc(CN(Cc2ccc(OC)c(OC)c2)S(=O)(=O)c2cc(C(=O)Nc3cccc(C)c3)ccc2F)cc1	86%
Cc1cc(F)ccc1NC(=O)c1c(C)oc2c1C1=NCCN1C=N2	102%
COc1ccc(-c2nsc(NC(=O)COc3ccc(C)c(C)c3)n2)cc1	65%
O=C(Cn1c(=O)c2cccn2c2ccccc21)NCc1ccccc1F	84%
CCC1CN(C(=O)N2CCC(C(=O)NCc3ccc(OC)cc3OC)CC2)c2cc(C)ccc2O1 (stereo unspecified)	79%
O=C(O)c1cc2ccccc2[nH]c1=O	107%
O=C(NCCc1ccccc1)c1cc2sccc2n1Cc1ccc(F)cc1	72%

SMILES	survival
CC1CCN(S(=O)(=O)c2ccc3c(ccc(=O)n3CC(=O)NCc3ccc(Cl)cc3)c2)CC1	75%
COc1cccc(C2CC(=O)Nc3c2c(=O)n(C)c2nc4ccccc4n32)c1 (stereo unspecified)	67%
COc1ccc(OC)c(NS(=O)(=O)c2ccc(-c3cc(C)no3)s2)c1	88%
CCOC(=O)CNc1nnc(SCC(=O)OCC)[nH]c1=O	71%
COc1cccc(N2C(=O)N(CC(=O)NCc3cccc(OC)c3OC)c3ccccc3S2(=O)=O)c1	95%
CCOC(=O)C1CCN(C(=O)Cn2ncc3c([nH]c4ccc(C)cc43)c2=O)CC1	72%
Cc1cc(C)cc(Nc2nc3cc(Cl)c(Cl)cc3nc2-n2nc(C)cc2C)c1	89%
CCc1c(C)nc2nncn2c1NCc1ccccc1	85%
O=S(=O)(NCCc1nnc2ccc(SCc3c(F)cccc3Cl)nn12)c1ccccc1	58%
COC(=O)c1c(NC(=O)/C=C/c2ccc(OC)cc2)sc2c1CCC2	102%
CCc1ccc(CNC(=O)c2cc3c(=O)n(CC)c4ccccc4c3s2)cc1	51%
COc1ccc(CNS(=O)(=O)c2cc3c(cc2Cl)N(C(C)=O)CCO3)cc1	74%
CCSc1ncc(Cl)c(C(=O)Nc2c(C(=O)Nc3cccc(C)c3)oc3ccccc23)n1	109%
Cc1cnn(Cc2ccccc2)c1N	98%
CCOc1cc2sc(N3CCC(C(=O)Nc4ccc(CC)cc4)CC3)nc2cc1Br	86%
Cc1ccc(S(=O)(=O)CCC(=O)Nc2ccc(Br)cc2C)cc1	85%
N#Cc1cnc(SCc2ccccc2)nc1N	39% (active)
CCc1cccc(C)c1NC(=O)Cn1nc(C)c2nn(-c3ccc(Cl)cc3)c(C)c2c1=O	124%
COc1ccc(CC(=O)Nc2ccc3nc(Nc4cccc(Cl)c4)cc(C)c3c2)cc1	98%
COc1ccc(-c2cc(C(F)(F)F)nc(NCCc3ccccc3)n2)cc1	1% (active)
COc1cc(NS(=O)(=O)c2ccc3c(c2)CC(=O)N3)cc(OC)c1OC	74%
Cc1ccccc1Cn1c(SCc2ccc(C(=O)NCCc3ccccc3)cc2)nc2ccncc21	82%
COC(=O)c1cc(S(=O)(=O)N2CCN(c3ccc(OC)cc3)CC2)c[nH]1	73%

SMILES	survival
CCOC(=O)c1ccc(N2C(=O)c3n[nH]c(C)c3C2c2ccc(C(C)C)cc2)cc1 (stereo unspecified)	86%
O=C(NCCCN1CCOCC1)c1ccc2c(c1)N(Cc1ccccc1)C(=O)c1ccccc1S2	98%
O=C(c1ccc2c(Cl)c3c(nc2c1)CCCC3)N1CCN(c2cccc(C(F)(F)F)c2)CC1	64%
CCNS(=O)(=O)c1ccc(NC(=O)CSc2nc(-c3ccco3)cc(C(F)(F)F)n2)cc1	36% (active)
CCc1cccc(NC(=O)CSc2ncc3c(n2)-c2cc(Cl)ccc2N(C)S3(=O)=O)c1	57%
COc1ccc(Cn2ccc3nc(C)c(C(=O)Nc4ccc(OC(F)(F)F)cc4)cc3c2=O)cc1	92%
N#Cc1c(NC(=O)c2cc3nc(-c4ccc(Br)cc4)cc(C(F)(F)F)n3n2)sc2c1CCCC2	32% (active)
O=C(Nc1ccc(F)cc1)c1nc(SCc2ccccc2F)ncc1Cl	99%
O=C(NCCCc1nc2ccccc2n1Cc1cccc(Cl)c1)c1ccco1	46% (active)
COc1ccc(Cl)cc1Nc1sc(C(=O)c2ccccc2)c(N)c1C(=O)Nc1ccccc1	103%
N#Cc1cn(-c2ccccc2)nc1-c1cccnc1	73%
O=S(=O)(c1ccc(Cl)cc1)c1nnn2c1nc(NC1CCCCC1)c1sccc12	41%
COc1cc(NC(=O)c2c(C)nn(-c3ccc(F)cc3)c2-n2cccc2)cc(OC)c1	78%
COc1ccc(CCNC(=O)c2ccc3c(c2)N(Cc2cccc(Cl)c2)C(=O)c2ccccc2S3=O)cc1OC (stereo unspecified)	94%
COc1ccc(Cn2c(=O)n(-c3ccc(C)cc3)c(=O)c3c2c2cc(C)ccc2n3C)cc1	100%
CC(=O)c1ccc(NC(=O)c2cc(C)nc3c2c(C)nn3-c2ccc(C)cc2)cc1	102%
COc1cc(C2c3c(oc4ccccc4c3=O)C(=O)N2c2nnc(C(C)C)s2)cc(OC)c1OC (stereo unspecified)	63%
O=c1n(Cc2ccc(F)cc2)c2ccccc2c2nc(-c3ccccc3)nn12	86%
O=c1c2cnn(-c3ccc(F)cc3)c2ncn1Cc1ccccc1Cl	100%
COc1ccc(-c2nnc(SCC(=O)Nc3ccc(C)c(Cl)c3)nc2-c2ccc(OC)c(OC)c2)cc1OC	135%
COC(=O)c1cc2sccc2n1Cc1nc(-c2ccc(C)cc2)oc1C	28% (active)
CCOC(=O)c1c(NC(=O)c2ccc(OCC)c(Br)c2)sc2c1CCCC2	74%
Cc1ccc2nc(NC(=O)CSc3nccn3Cc3ccccc3)sc2c1	37% (active)

SMILES	survival
CCOc1cc(C2Nc3ccccc3-c3nnc(SCc4ccccc4)nc3O2)ccc1OC (stereo unspecified)	45% (active)
COc1ccccc1OCC(=O)Nc1ccc(S(=O)(=O)N2CCN(C)CC2)cc1	78%
Cc1cccc(N2CCN(S(=O)(=O)c3ccc4c(c3)C(C(C)C)C(=O)N4)CC2)c1C (stereo unspecified)	55%
Cc1oc2c(cc(NS(=O)(=O)c3ccc(Cl)cc3)c3ccccc32)c1C(=O)OCc1ccccc1	52%
Cc1cccc(NC(=O)CSc2nc(=O)n(CCN3CCOCC3)c3c2CCC3)c1	86%
CCOc1ccc(-c2nnc(SCC(=O)Oc3ccccc3)o2)cc1	71%
COCCNC(=O)CCCn1c(SCC(=O)c2ccc(Br)cc2)nc2c(sc3ccccc32)c1=O	68%
CCN(CCCNC(=O)CSc1cc(=O)n(C)c2cc(Cl)ccc12)c1cccc(C)c1	90%
Cc1ccc2oc(=O)n(CCCOc3ccc(Cl)cc3)c2c1	-3% (active)
COc1cccc(CNC(=O)CCc2c(C)c3cc4c(C)coc4c(C)c3oc2=O)c1	55%
CCCOc1ccccc1Cn1c(=O)sc2ccccc21	-2% (active)
Cc1cccc(OCCSc2nc3ccc(NC(=O)COc4ccccc4)cc3s2)c1	78%
CCC(C)S(=O)(=O)c1oc(-c2ccc(F)cc2)nc1S(=O)(=O)c1ccc(F)cc1 (stereo unspecified)	41% (active)
COc1ccc(OC)c(NC(=O)c2c(NCc3sccc3C)sc3c2CCCCC3)c1	78%
Cc1ccc(NC(=O)CSc2ccc(-c3sc(-c4ccccc4)nc3C)nn2)cc1F	25% (active)
CC(C)CCNC(=O)Nc1ccc2c(c1)N(C)C(=O)c1ccccc1S2	89%
CCc1ccc(C(=O)Nc2cccc(-c3nc4cc(C(C)C)ccc4o3)c2)cc1	41% (active)
CCOC(=O)c1ccccc1NC(=O)c1cc2c(s1)-c1c(C)cccc1OC2	137%
CCOc1ccc(CNC(=O)c2sc3nc(C)cc(C)c3c2-n2cccc2)cc1	75%
Cc1cccc(C)c1OCCn1c(C2CC(=O)N(c3cccc(Cl)c3)C2)nc2ccccc21 (stereo unspecified)	57%
CCC(C)NC(=O)c1sc2nc(C)c(C(=O)Nc3ccc(C)cc3C)c(-c3ccc(NC(C)=O)cc3)c2c1N (stereo unspecified)	88%
CCn1c(SCC(=O)c2ccc(C)cc2)nnc1C1CC1	66%
